# ± gives the standard deviation of the averaged measurements.
# Experiments:
# Test in all cases: promoter activity interaction Z-score (Lux/OD deviation from empty-vector control); higher = stronger promoter induction by the compound
# [1] = tested on: E. coli BW25113 acrABp lux reporter
# Summary of the method: (§1)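 E. coli BW25113, as wild type or one of three single-gene deletion strains, carried low-copy luxCDABE promoter reporters and grew in 40 µl LB Lennox in 384-well plates at 37°C, with OD600 and luminescence read every 30 min for 12 h. Each compound was run at four 1:2 dilutions in biological duplicates, integration spanned 0–8 h for wild type and 1–9 h for deletion strains, and wells under 10% of the median growth value were dropped. The score is the Z-transformed residual of growth-normalised luminescence fitted against a control.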
# [2] = tested on: E. coli BW25113 micFp lux reporter
# Summary of the method: as §1
# [3] = tested on: E. coli BW25113 ompFp lux reporter
# Summary of the method: as §1
# [4] = tested on: E. coli BW25113 robp lux reporter
# Summary of the method: as §1
# [5] = tested on: E. coli BW25113 soxSp lux reporter
# Summary of the method: as §1
# [6] = tested on: E. coli BW25113 tolCp lux reporter
# Summary of the method: as §1
# [7] = tested on: E. coli BW25113 marRABp lux reporter
# Summary of the method: as §1
# [8] = 0.62 µg/ml, genetic background: wild type
# [9] = 0.62 µg/ml, genetic background: ΔmarA
# [10] = 0.62 µg/ml, genetic background: Δrob
# [11] = 0.62 µg/ml, genetic background: ΔsoxS
# [12] = 1.2 µg/ml, genetic background: wild type
# [13] = 2.5 µg/ml, genetic background: wild type
# [14] = 0.0045 µg/ml, genetic background: wild type
# [15] = 0.0045 µg/ml, genetic background: ΔmarA
# [16] = 0.0045 µg/ml, genetic background: Δrob
# [17] = 0.0045 µg/ml, genetic background: ΔsoxS
# [18] = 0.009 µg/ml, genetic background: wild type
# [19] = 0.009 µg/ml, genetic background: ΔmarA
# [20] = 0.009 µg/ml, genetic background: Δrob
# [21] = 0.009 µg/ml, genetic background: ΔsoxS
smiles,measurement,setting,value
CC(=O)C(NC(=O)C(C)C(O)C(C)NC(=O)C(NC(=O)c1nc(C(CC(N)=O)NCC(N)C(N)=O)nc(N)c1C)C(O[C@@H]1O[C@@H](CO)[C@@H](O)[C@H](O)[C@]1(C)O[C@@H]1OC(CO)[C@H](O)[C@](O)(C(N)=O)[C@H]1O)c1cnc[nH]1)C(=O)NCCC1=NC(c2nc(C(N)=O)cs2)CS1 (some centres not stated) [Phleomycin],promoter activity interaction Z-score,[1]; [8],1.07 ± 0.23
same,promoter activity interaction Z-score,[1]; [9],-0.273 ± 0.32
same,promoter activity interaction Z-score,[1]; [10],1.04
same,promoter activity interaction Z-score,[1]; [11],0.298 ± 1.3
same,promoter activity interaction Z-score,[1]; [12],2.12
same,promoter activity interaction Z-score,[2]; [8],-0.476 ± 0.019
same,promoter activity interaction Z-score,[2]; [9],-0.254 ± 0.023
same,promoter activity interaction Z-score,[2]; [10],-0.0516 ± 0.18
same,promoter activity interaction Z-score,[2]; [11],-0.651 ± 0.16
same,promoter activity interaction Z-score,[2]; [12],-1.14 ± 0.14
same,promoter activity interaction Z-score,[2]; [13],-0.981 ± 0.31
same,promoter activity interaction Z-score,[3]; [8],1.83 ± 0.41
same,promoter activity interaction Z-score,[3]; [9],0.799 ± 2
same,promoter activity interaction Z-score,[3]; [10],-0.998
same,promoter activity interaction Z-score,[3]; [11],1.46 ± 2.8
same,promoter activity interaction Z-score,[3]; [12],-0.554
same,promoter activity interaction Z-score,[4]; [8],-0.5306 ± 0.0049
same,promoter activity interaction Z-score,[4]; [9],-0.313 ± 0.067
same,promoter activity interaction Z-score,[4]; [10],-1.12
same,promoter activity interaction Z-score,[4]; [11],-0.519 ± 0.41
same,promoter activity interaction Z-score,[4]; [12],-0.94 ± 0.28
same,promoter activity interaction Z-score,[5]; [8],0.286 ± 0.032
same,promoter activity interaction Z-score,[5]; [9],-0.0997 ± 0.0027
same,promoter activity interaction Z-score,[5]; [10],-0.106 ± 0.024
same,promoter activity interaction Z-score,[5]; [11],3.11 ± 2.5
same,promoter activity interaction Z-score,[5]; [12],-0.481 ± 0.012
same,promoter activity interaction Z-score,[5]; [13],-0.666 ± 0.31
same,promoter activity interaction Z-score,[6]; [8],-0.425 ± 0.84
same,promoter activity interaction Z-score,[6]; [9],-0.832 ± 0.55
same,promoter activity interaction Z-score,[6]; [10],-0.362 ± 0.33
same,promoter activity interaction Z-score,[6]; [11],0.481 ± 0.63
same,promoter activity interaction Z-score,[6]; [12],-0.433 ± 0.62
same,promoter activity interaction Z-score,[6]; [13],-1.33 ± 1.2
C[C@H]1COc2c(N3CCN(C)CC3)c(F)cc3c(=O)c(C(=O)O)cn1c23 [Levofloxacin],promoter activity interaction Z-score,[1]; [14],0.161 ± 0.16
same,promoter activity interaction Z-score,[1]; [15],1.19 ± 0.57
same,promoter activity interaction Z-score,[1]; [16],0.765 ± 0.3
same,promoter activity interaction Z-score,[1]; [17],0.13 ± 0.43
same,promoter activity interaction Z-score,[1]; [18],1.49 ± 0.47
same,promoter activity interaction Z-score,[1]; [19],3.65 ± 2.5
same,promoter activity interaction Z-score,[1]; [20],3
same,promoter activity interaction Z-score,[1]; [21],0.933 ± 0.088
same,promoter activity interaction Z-score,[7]; [14],0.0777 ± 0.09
same,promoter activity interaction Z-score,[7]; [15],0.886 ± 0.81
same,promoter activity interaction Z-score,[7]; [16],0.457 ± 0.39
same,promoter activity interaction Z-score,[7]; [17],0.129 ± 0.058
same,promoter activity interaction Z-score,[7]; [18],1.81 ± 0.43
same,promoter activity interaction Z-score,[7]; [20],2.37
same,promoter activity interaction Z-score,[7]; [21],1.61 ± 0.18
same,promoter activity interaction Z-score,[2]; [14],-0.267 ± 0.3
same,promoter activity interaction Z-score,[2]; [15],0.407 ± 0.14
same,promoter activity interaction Z-score,[2]; [16],0.249 ± 0.18
same,promoter activity interaction Z-score,[2]; [17],0.076 ± 0.062
same,promoter activity interaction Z-score,[2]; [18],0.268 ± 0.26
same,promoter activity interaction Z-score,[2]; [19],0.154 ± 0.1
same,promoter activity interaction Z-score,[2]; [20],-0.048
same,promoter activity interaction Z-score,[2]; [21],0.58 ± 0.097
same,promoter activity interaction Z-score,[3]; [14],0.0942 ± 0.084
same,promoter activity interaction Z-score,[3]; [15],0.337 ± 0.47
same,promoter activity interaction Z-score,[3]; [16],0.283 ± 0.32
same,promoter activity interaction Z-score,[3]; [17],0.00971 ± 0.41
same,promoter activity interaction Z-score,[3]; [18],0.729 ± 0.33
same,promoter activity interaction Z-score,[3]; [19],1.02 ± 1.5
same,promoter activity interaction Z-score,[3]; [21],2.15 ± 2.1
same,promoter activity interaction Z-score,[4]; [14],0.859 ± 0.36
same,promoter activity interaction Z-score,[4]; [15],0.95 ± 0.41
same,promoter activity interaction Z-score,[4]; [16],-0.178 ± 0.062
same,promoter activity interaction Z-score,[4]; [17],0.248 ± 0.29
same,promoter activity interaction Z-score,[4]; [18],-0.182 ± 0.079
same,promoter activity interaction Z-score,[4]; [19],0.841 ± 0.84
same,promoter activity interaction Z-score,[4]; [20],0.348
same,promoter activity interaction Z-score,[4]; [21],-0.154 ± 1.2
same,promoter activity interaction Z-score,[5]; [14],-0.114 ± 0.024
same,promoter activity interaction Z-score,[5]; [15],0.133 ± 0.013
same,promoter activity interaction Z-score,[5]; [16],-0.071 ± 0.15
same,promoter activity interaction Z-score,[5]; [17],0.197 ± 0.43
same,promoter activity interaction Z-score,[5]; [18],0.185 ± 0.047
same,promoter activity interaction Z-score,[5]; [19],0.0863 ± 0.079
same,promoter activity interaction Z-score,[5]; [20],-0.0469 ± 0.15
same,promoter activity interaction Z-score,[5]; [21],2.32 ± 0.6
same,promoter activity interaction Z-score,[6]; [14],-0.228 ± 1.2
same,promoter activity interaction Z-score,[6]; [15],0.741 ± 0.18
same,promoter activity interaction Z-score,[6]; [16],-0.128 ± 1
same,promoter activity interaction Z-score,[6]; [17],-0.647 ± 0.99
same,promoter activity interaction Z-score,[6]; [18],0.287 ± 1
same,promoter activity interaction Z-score,[6]; [19],0.606
same,promoter activity interaction Z-score,[6]; [20],-0.887
same,promoter activity interaction Z-score,[6]; [21],2.55 ± 1.9

# — the supplement of paper PMC12282887
